Among the data in the OligoGym collection are sensor-assay potency score (higher = more potent) values, retold here.
Note: reference of the scale not given here.

For one assay, the target named is ZBTB9. The assay can be described thus: pooled miR-30 sensor sort-seq; sequence = guide strand. The conditions noted are these: shRNA.
The sequence TCGGCTTCAATGACACTCGGTA displayed a sensor-assay potency score (higher = more potent) of -0.397.

In the case of TAAATAATTGAAAATCTGGTTT, the sensor-assay potency score (higher = more potent) is -0.887.

Consider TTAAGCTGTAAATCAAATGTAT, for which the sensor-assay potency score (higher = more potent) was -0.457.

Turning to TAACACTGCTTTATGAGCCCTA, the sensor-assay potency score (higher = more potent) was -0.401.

Take TAAAACATTTACCACTGTCTTT: the sensor-assay potency score (higher = more potent) was -1.1.

In turn, TTAATGTAGAAGATTTTGGGGG came in with a sensor-assay potency score (higher = more potent) of -0.261.

As to TTGAGTTTCCACATCTGCCAGG, the sensor-assay potency score (higher = more potent) was -0.504.

The sequence TGAGCACTGATCTACTACCTGC registered a sensor-assay potency score (higher = more potent) of -0.24.

On to TAATTCTCTAAGAATTTCTGAG, for which the sensor-assay potency score (higher = more potent) was -0.361.

The sequence TTTCTGAGCACTGATCTACTAC displayed a sensor-assay potency score (higher = more potent) of -0.637.

Take TTTTGCTCTAACTCTTCTCTCA: the sensor-assay potency score (higher = more potent) is -0.273.

TTTAAGTAACTGCAAGTCCCAC gave a sensor-assay potency score (higher = more potent) of -0.539.

The target of the next assay is ZC3H13. The description is as above. The following applies: shRNA.
In turn, TTGGATTCCTATCTTCTCGGAT displayed a sensor-assay potency score (higher = more potent) of 0.12.

In turn, TTGAGGTCGTACAACTTGGCTC yielded a sensor-assay potency score (higher = more potent) of -0.282.

Regarding TTTTGATCTAACCACTTCTGGT, the sensor-assay potency score (higher = more potent) is -0.785.

Sequence TAGACTTTCTTAGAGAAGGTGA displayed a sensor-assay potency score (higher = more potent) of 0.611.

For the sequence TTTCAGGATAGCTACTTCGAGT, the sensor-assay potency score (higher = more potent) was -1.23.

Sequence TTCATTTCTATAGCGCTTCTTT came in with a sensor-assay potency score (higher = more potent) of -0.352.

As for TTGAACTCTCTTTCCTTTCTGG, the sensor-assay potency score (higher = more potent) is 0.745.

Take TTGATCTAACCACTTCTGGTGA: the sensor-assay potency score (higher = more potent) was -0.291.

Take TATAATTGCTGCTATAACCTTT: the sensor-assay potency score (higher = more potent) is -0.316.

In the case of TATTCCAACATCATCCTCTTTC, the sensor-assay potency score (higher = more potent) amounted to 0.216.

As for TTCTCGGATCTCTTCTCGCTTT, the sensor-assay potency score (higher = more potent) is -0.478.

Sequence TTGTTCTTCATTCTTTCTCTAA returned a sensor-assay potency score (higher = more potent) of -0.618.

A further assay addresses ZDHHC14. The assay is described as above. The conditions noted are these: shRNA.
Regarding TTGCAGTCTGGCCACAAGCGTC, the sensor-assay potency score (higher = more potent) is -1.44.

As for TTGATGATGACTTCTTTGGTTC, the sensor-assay potency score (higher = more potent) is -0.541.

In turn, TTGGTCGCACATGTCACTCTGT had a sensor-assay potency score (higher = more potent) of 0.506.

Take TTACAGAAGAACTTGTTTCTTC: the sensor-assay potency score (higher = more potent) was 0.472.

On to TTAGGAATCCTGTTTGCTGTGA, for which the sensor-assay potency score (higher = more potent) is 0.039.

TTTGTTGTCTGGTTGGAGCTGA: the sensor-assay potency score (higher = more potent) came to 0.539.

The sequence TTACCTCTTTTATTTGACCAGG came in with a sensor-assay potency score (higher = more potent) of -0.803.

The sequence TTTGCGATATCTATTTGCCTTT returned a sensor-assay potency score (higher = more potent) of -0.604.

TAGTAGCATAACACATAAGTGC had a sensor-assay potency score (higher = more potent) of -0.719.

In turn, TTGGAGCTGATCAAGTAGGTGT gave a sensor-assay potency score (higher = more potent) of 0.206.

A further assay concerns the target ZDHHC20. The description is as above. The following applies: shRNA.
As to TTTTGCACGTGTATCTGTCAGT, the sensor-assay potency score (higher = more potent) was -0.551.

For the sequence TTGTAACAGAAGCTTGTTCTGG, the sensor-assay potency score (higher = more potent) was -0.283.

Consider TTCAGCTCCATTCTCCAGCCAC, for which the sensor-assay potency score (higher = more potent) was -0.374.

Take TTGGACAAGTAGAACTCTTTGG: the sensor-assay potency score (higher = more potent) is -0.323.

TTGTTGTCTTTCTTGGCTGAAT had a sensor-assay potency score (higher = more potent) of -1.21.
